# Screening results: PubChem, National Center for Advancing Translational Sciences (NCATS)
# Six1-Eya2 inh = inhibitors of human Six1/Eya2 interaction. Q15475+O00167. AlphaScreen GST-Six1/His-Eya2 binding, biochemical; active compounds read low. activity change, % (test concentration not listed). 360,000 compounds, 0.56% hits. AID 651725
#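 GST-Six1 + His-Eya2 (5X stock: 250/500 nM); Tris pH 8.0, 300 mM NaCl, 0.05% BSA, 0.02% Tween 20; GSH donor/Ni acceptor beads; 1 h 37 °C dark; AlphaScreen readout.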
# KCNH2 3.1 inh = KCNH2 3.1 (human) potassium channel inhibition; U2OS KCNH2 3.1, thallium flux FluxOr; active compounds read low; activity change, % (tested at about 1.8 µM); 340,000 compounds, 0.95% hits;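 active means maximum activity change below -70%; inconclusive means maximum activity change from -70% to -50%; inactive means maximum activity change above -50%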;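 further: thallium influx rate constant from kinetic fluorescence after stimulation buffer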
#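 U2OS cells transduced with KCNH2 3.1 mutant virus (1.77 x 10^8 /mL, 4 h), plated overnight at 37 C, loaded 45 min with FluxOr dye plus Red40 quencher. Thallium flux rate constant from kinetic reads after stimulation buffer, normalised to controls.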
# JMJD2E inh = blocks human JMJD2E demethylase activity. B2RXH2. JMJD2E catalytic domain, FDH-coupled NADH fluorescence (FDH is formaldehyde dehydrogenase). Potency, µM (top dose mostly 57.1 µM), for the others: top-dose activity change, negative = inhibition, most hits filed as inhibitors. 230,000 compounds, 1.6% hits; active means well fitted inhibition curve with a large enough effect, not every such curve was filed as active; inconclusive means small, poorly fitted or top-dose-only effect, or another doubt; inactive means no such curve, though single readings can be large or run the other way;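 further: potency means the concentration at half of the fitted maximal effect; 0% = wells with enzyme and -100% = buffer wells without enzyme; nearly all actives have a fitted effect of over 50% in size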
# hERG WT inh = KCNH2 (human, wildtype) channel inhibition. Q12809. U2OS, BacMam KCNH2, thallium flux FluxOr; active compounds read low. activity change, % at 1.84 µM. 340,000 compounds, 0.37% hits;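 active means maximum activity change below -70%; inconclusive means maximum activity change between -70% and -50%; inactive means maximum activity change above -50%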
# Target sequence (Q12809 whole entry, looked up): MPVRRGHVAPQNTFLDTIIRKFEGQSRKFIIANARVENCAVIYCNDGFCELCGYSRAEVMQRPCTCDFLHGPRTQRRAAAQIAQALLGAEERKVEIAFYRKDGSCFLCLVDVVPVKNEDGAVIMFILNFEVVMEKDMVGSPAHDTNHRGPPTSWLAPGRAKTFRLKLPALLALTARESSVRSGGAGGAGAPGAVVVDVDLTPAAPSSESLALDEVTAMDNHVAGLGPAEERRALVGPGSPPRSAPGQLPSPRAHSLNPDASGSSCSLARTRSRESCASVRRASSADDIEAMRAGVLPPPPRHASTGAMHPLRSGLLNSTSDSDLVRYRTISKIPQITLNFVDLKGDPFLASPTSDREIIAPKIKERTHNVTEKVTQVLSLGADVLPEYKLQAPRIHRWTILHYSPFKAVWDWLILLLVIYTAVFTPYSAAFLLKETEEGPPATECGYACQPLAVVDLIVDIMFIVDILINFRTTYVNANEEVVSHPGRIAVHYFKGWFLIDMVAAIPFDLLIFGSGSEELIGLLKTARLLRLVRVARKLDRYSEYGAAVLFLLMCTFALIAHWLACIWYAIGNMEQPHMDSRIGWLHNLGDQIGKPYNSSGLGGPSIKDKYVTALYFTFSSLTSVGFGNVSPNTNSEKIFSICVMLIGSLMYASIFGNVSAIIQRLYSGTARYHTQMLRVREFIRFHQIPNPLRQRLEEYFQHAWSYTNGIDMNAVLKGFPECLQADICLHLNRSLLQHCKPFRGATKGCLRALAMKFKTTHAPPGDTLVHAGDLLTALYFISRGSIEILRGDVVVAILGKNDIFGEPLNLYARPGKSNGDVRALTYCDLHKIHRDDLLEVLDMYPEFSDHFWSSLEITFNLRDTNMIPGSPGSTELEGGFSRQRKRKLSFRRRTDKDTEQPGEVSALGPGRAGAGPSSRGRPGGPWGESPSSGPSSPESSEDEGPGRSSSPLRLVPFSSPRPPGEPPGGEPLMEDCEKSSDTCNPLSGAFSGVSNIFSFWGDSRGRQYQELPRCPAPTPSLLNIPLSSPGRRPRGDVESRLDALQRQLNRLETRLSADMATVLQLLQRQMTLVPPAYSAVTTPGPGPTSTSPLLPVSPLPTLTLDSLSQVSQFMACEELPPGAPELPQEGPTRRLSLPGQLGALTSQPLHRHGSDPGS
#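 U2OS cells transduced with wild-type KCNH2 virus are loaded with FluxOr dye for 45 min, and thallium flux is measured in kinetic reads before and after stimulation buffer. Rate constants are normalized to DMSO controls.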
# CtBP-E1A blk = blocks the CtBP interaction with E1A; 340,000 compounds, 0.49% hits; AlphaScreen GST-E1A/His-CtBP binding, 1536-well; active compounds read low; AID 651724; activity change, % (test concentration not listed)
#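 AlphaScreen with 125 nM GST-E1A and 125 nM His-CtBP (5X stocks) in Tris pH 8.0, 300 mM NaCl, BSA, Tween 20, TCEP. Compounds preincubated 2 h at 37 deg C, then glutathione donor/nickel acceptor beads added for 1 h at 37 deg C in dark.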
# Numbers without * were called inactive; ? = inconclusive; · = no result shown. Compounds with a hit are over-represented: about 2% of the library has one in this group of screens. Unless noted, no stated cut-off is given here; in the data, active means activity change below about -65%; inconclusive means mostly about -30% to -63%; inactive means weaker than that. Unless noted, on the % scale 0 is the no-effect control and ±100 the full control effect.
SMILES,Six1-Eya2 inh,KCNH2 3.1 inh,JMJD2E inh,hERG WT inh,CtBP-E1A blk
CCn1nc(C(C)C(=O)O)c2ccccc2c1=O (stereo unspecified),5.5,-14.4,-15.9%,-7.5,-1.4
O=S(=O)(c1ccc2ccccc2c1)N1CCN(Cc2ccccn2)CC1,-1.1,-22.0,-0.3%,-8.4,-0.2
Cc1ccc(S(=O)(=O)/N=C2\C=C(Nc3ccc(O)cc3)C(=O)c3ccccc32)cc1,-77.5*,-6.4,·,17.4,-69.2*
CSc1nsc(SC)c1NC(=O)Nc1ccccc1C,-2.5,-84.1*,-4.6%,-3.5,·
CC(C)c1ccc(NC(=S)NN(c2ccccc2)c2ccccc2)cc1,-18.8,-26.3,2.4%,-8.7,0.0
OCCCn1c(CCNc2nc(-c3ccc(F)cc3)cs2)nc2cc(C(F)(F)F)ccc21,-9.9,-123.4*,·,16.9,-8.7
CCc1cc(=O)oc2cc(C)c(CN3CCCC3)c(O)c12,?,4.9,25.1µM*,-4.3,-7.4
COc1ccc(/C=C(\NC(=O)c2ccc(OC)cc2)C(=O)Nc2cccc(C(=O)O)c2)cc1,-8.4,1.3,·,-4.0,5.0
Cc1ccc(OCc2nc(-c3ccc(Cl)cc3)n[nH]2)cc1,-0.5,-10.1,-5.1%,-73.7*,4.4
O=C(Nc1nc(=O)n(C(=O)c2cccc(C(F)(F)F)c2)s1)c1ccccc1,2.9,-2.0,-4.7%,4.6,6.4
CC(C)(C)N=Cc1c(O)ccc2oc3c(c12)CCCC3,16.4,-18.9,·,1.2,3.2
CCn1cc(Cl)c(C(=O)Nc2cccc(C(F)(F)F)c2)n1,8.5,-1.0,2.2%,-8.2,0.4
CN1c2ccc([N+](=O)[O-])cc2N(C)C1(C)c1ccccc1 (stereo unspecified),-76.5*,-2.0,·,-8.4,-79.7*
COc1ccc(C)cc1NC(=O)C(C)N(c1ccc(C)cc1)S(C)(=O)=O (stereo unspecified),-2.5,8.6,1.9%,3.8,-3.8
C=CCn1c(SCC(=O)NC2CCCCC2)nc2ccccc2c1=O,0.5,5.7,8.4%,?,5.9
Cc1ncc(N=Nc2ccccc2Cl)c(-c2ccccc2)n1,-69.3*,-2.4,-5.0%,-1.5,-66.1*
CCN1CCC(NC(=O)Nc2ccc(F)cc2F)CC1,-6.4,-86.1*,-6.5%,-4.1,-4.0
COC(=O)\C(C(C)=O)=C(/C=C/C=C/C=C/N(C)C)N(C)C,?,10.8,22.4µM*,1.7,1.2
CCOC(=O)c1cnc2ccc(OCC)cc2c1NCc1ccccc1OC,0.7,-36.2,3.6%,-15.0,14.8
COc1ccc(N2C(=NC(=O)CCC3CCCC3)SC3CS(=O)(=O)CC32)cc1 (stereo unspecified),1.8,56.0,·,11.4,·
CCCN(CCC)CCCNC(=O)C1CCN(S(=O)(=O)c2cccc3nsnc23)CC1,0.9,6.0,·,7.9,3.5
CC1=C(C#N)C(=O)NC(=O)/C1=C\c1ccc(-c2cc(C)c(C)cc2[N+](=O)[O-])o1,-15.8,5.7,25.1µM*,-3.6,-1.7
O=C(NC1CCCCC1)c1cc(-c2cccs2)on1,14.1,-71.3*,·,-9.9,-2.1
NC(=S)N=Nc1c(O)[nH]c2ccccc12,?,4.7,-2.8%,0.6,?
CCN(CC1CCCN(CCc2cccc(F)c2)C1)C(=O)c1cc2ccccc2o1 (stereo unspecified),-8.6,-75.4*,·,-24.2,-4.3
SMILES,Six1-Eya2 inh,KCNH2 3.1 inh,JMJD2E inh,hERG WT inh,CtBP-E1A blk
COC(=O)/C(C(C)=O)=C(\C=C\N(C)C)N(C)C,2.4,0.9,1.7%,23.1,4.2
CC(C)(C)n1ncc2c(=O)n(CC(=O)Nc3ccc(Cl)cc3)cnc21,-0.6,-1.5,3.6%,1.6,1.2
O=C(O)c1ccc(-c2nnc(-c3ccccc3)o2)cc1,-3.5,0.7,·,-3.0,0.4
CN(C)c1ccc(C=c2c3ccccc3n3c2cc(-c2ccccc2)[n+]3C)cc1,?,14.6,·,2.9,16.1
CCCCNC(=O)NCc1cnn(C)c1C,2.9,-1.8,4.6%,2.2,2.2
CCCn1c(=O)c2c(nc3n2CCCN3CCc2ccccc2)n(C)c1=O,?,4.7,·,-0.7,-11.4
O=Nc1c(-c2c(O)[nH]c3cc(Br)ccc23)[nH]c2ccccc12,-71.0*,3.8,0.0%,-12.7,?
COc1cc(NC(=O)C2CCCN(S(=O)(=O)c3ccc4c(c3)CCCN4C(C)=O)C2)cc(OC)c1 (stereo unspecified),?,-0.8,·,4.8,-65.1*
COc1ccc(OC)c(/C=C/C(=O)OCC(=O)N2C(C)CCCC2C)c1 (stereo unspecified),-66.7*,30.6,·,-10.4,-94.4*
CC1(C)CCC(=NNC(N)=S)CC1,4.6,4.1,·,1.6,-14.8
